Results reported in PubChem BioAssay.
Several values for one entry are separate records, joined by “and”; a condition that tells them apart may be missing. Equal values may be shown once. Activity calls are given as the source filed them.

What was measured:
[1] = E. coli DRC41 culture turbidity changes, primary screen, E. coli filamentation inducer project, strain DRC41, OD650, 48 h (AID 1152);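 further: E. coli MC1000 strain DRC41 lacking acrAB efflux pump and sulA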; conditions: E. coli DRC41 (acrAB sulA), higher = more signal, called active from +8 up or from −8 down
[2] = small-molecule binders of probe aLefty1, primary screen, biochemical, small-molecule microarray, 635/667 nm fluorescence (AID 1153); conditions: higher = more signal;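 further: score merges spot fluorescence with signal-to-noise ratio from the scanned slide images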
[3] = PSAC antagonists in infected red cells, primary screen, cell-based, P. falciparum Indochina, OD700, 1 h (AID 1154); conditions: P. falciparum Indochina infected RBC osmotic lysis, higher = more signal, called active from +8 up or from −8 down
[4] = PSAC antagonists in infected red cells, primary screen, cell-based, P. falciparum Indochina, OD700, 2 h (AID 1155);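 further: lysis reports solute entry through the parasite surface anion channel PSAC; channel blockers reduce lysis of infected cells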; conditions: P. falciparum Indochina infected erythrocytes, osmotic lysis OD700; higher = more signal, called active from +8 up or from −8 down
[5] = osmotic lysis modulators in infected erythrocytes, primary screen, PSAC antagonist project, cell-based, P. falciparum Indochina, OD700, 3 h (AID 1156); conditions: higher = more signal, called active from +8 up or from −8 down
[6] = PSAC antagonists in infected red cells, primary screen, cell-based, P. falciparum Indochina, OD700, 18 h (AID 1157); conditions: P. falciparum Indochina infected erythrocytes, osmotic lysis OD700, 18 h; higher = more signal, called active from +8 up or from −8 down
[7] = modulators of S6 phosphorylation in cells, primary screen, cell-based, A549, cytoblot, luminescence, serum-stimulated (AID 1158); conditions: A549 phospho-S6 cytoblot, 5 h, higher = more signal;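 further: serum-stimulated A549 lung adenocarcinoma cells; signal is phosphorylated S6 detected by cytoblot immunostaining with HRP secondary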
[8] = biological target: NADPH oxidase 2 (Homo sapiens) (UniProt P04839); assay: NOX2-dependent H2O2 signal modulators, primary screen, NOX inhibitor project, cell-based, HEK293-NOX2, PMA-stimulated, Amplex Red fluorescence (AID 1159); conditions: 45 min, higher = more signal, called active from +8 up or from −8 down; further: test concentration not given here
NADPH oxidase 2 (Homo sapiens), sequence (P04839 whole entry, looked up): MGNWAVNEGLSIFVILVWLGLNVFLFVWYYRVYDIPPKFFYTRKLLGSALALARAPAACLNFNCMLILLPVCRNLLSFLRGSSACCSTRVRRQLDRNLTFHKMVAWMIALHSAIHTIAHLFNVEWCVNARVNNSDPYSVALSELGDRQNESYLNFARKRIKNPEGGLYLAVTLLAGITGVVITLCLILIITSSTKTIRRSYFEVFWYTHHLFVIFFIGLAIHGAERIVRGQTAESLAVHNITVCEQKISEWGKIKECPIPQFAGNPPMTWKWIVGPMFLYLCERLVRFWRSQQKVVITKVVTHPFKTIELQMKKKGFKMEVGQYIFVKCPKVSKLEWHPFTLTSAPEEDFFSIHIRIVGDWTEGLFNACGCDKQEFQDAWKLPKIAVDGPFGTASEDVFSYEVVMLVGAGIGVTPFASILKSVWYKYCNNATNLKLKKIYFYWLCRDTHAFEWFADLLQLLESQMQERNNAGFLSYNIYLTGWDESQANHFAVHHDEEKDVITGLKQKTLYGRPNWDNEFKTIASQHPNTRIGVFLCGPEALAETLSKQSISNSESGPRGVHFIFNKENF

[9] = biological target: NADPH oxidase 4 (Homo sapiens) (UniProt Q9NPH5); assay: NOX4-dependent H2O2 signal modulators, primary screen, NOX inhibitor project, cell-based, HEK293-NOX4, tetracycline-induced, Amplex Red fluorescence (AID 1160); conditions: 45 min, higher = more signal, called active from +8 up or from −8 down
NADPH oxidase 4 (Homo sapiens), sequence (Q9NPH5 whole entry, looked up): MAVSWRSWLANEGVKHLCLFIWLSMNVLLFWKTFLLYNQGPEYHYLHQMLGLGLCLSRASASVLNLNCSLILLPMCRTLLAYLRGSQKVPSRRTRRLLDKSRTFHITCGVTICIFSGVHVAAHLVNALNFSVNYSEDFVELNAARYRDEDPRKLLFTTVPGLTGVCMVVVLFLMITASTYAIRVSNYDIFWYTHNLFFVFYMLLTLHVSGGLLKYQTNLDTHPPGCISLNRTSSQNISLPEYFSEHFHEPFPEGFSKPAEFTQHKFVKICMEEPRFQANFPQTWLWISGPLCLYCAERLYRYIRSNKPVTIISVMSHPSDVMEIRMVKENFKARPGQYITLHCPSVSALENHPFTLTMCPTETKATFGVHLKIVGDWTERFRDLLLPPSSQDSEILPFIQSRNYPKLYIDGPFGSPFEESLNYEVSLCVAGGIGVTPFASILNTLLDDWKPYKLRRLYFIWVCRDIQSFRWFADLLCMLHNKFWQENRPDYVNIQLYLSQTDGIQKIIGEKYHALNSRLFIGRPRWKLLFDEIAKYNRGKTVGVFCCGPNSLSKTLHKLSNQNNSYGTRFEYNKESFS

[10] = biological target: NADPH oxidase 5 (Homo sapiens) (UniProt Q96PH1); assay: NOX5-dependent H2O2 signal modulators, primary screen, NOX inhibitor project, cell-based, HEK293-NOX5, Amplex Red fluorescence (AID 1161); conditions: HEK293-NOX5, ionomycin, 45 min, higher = more signal
NADPH oxidase 5 (Homo sapiens), sequence (Q96PH1 whole entry, looked up): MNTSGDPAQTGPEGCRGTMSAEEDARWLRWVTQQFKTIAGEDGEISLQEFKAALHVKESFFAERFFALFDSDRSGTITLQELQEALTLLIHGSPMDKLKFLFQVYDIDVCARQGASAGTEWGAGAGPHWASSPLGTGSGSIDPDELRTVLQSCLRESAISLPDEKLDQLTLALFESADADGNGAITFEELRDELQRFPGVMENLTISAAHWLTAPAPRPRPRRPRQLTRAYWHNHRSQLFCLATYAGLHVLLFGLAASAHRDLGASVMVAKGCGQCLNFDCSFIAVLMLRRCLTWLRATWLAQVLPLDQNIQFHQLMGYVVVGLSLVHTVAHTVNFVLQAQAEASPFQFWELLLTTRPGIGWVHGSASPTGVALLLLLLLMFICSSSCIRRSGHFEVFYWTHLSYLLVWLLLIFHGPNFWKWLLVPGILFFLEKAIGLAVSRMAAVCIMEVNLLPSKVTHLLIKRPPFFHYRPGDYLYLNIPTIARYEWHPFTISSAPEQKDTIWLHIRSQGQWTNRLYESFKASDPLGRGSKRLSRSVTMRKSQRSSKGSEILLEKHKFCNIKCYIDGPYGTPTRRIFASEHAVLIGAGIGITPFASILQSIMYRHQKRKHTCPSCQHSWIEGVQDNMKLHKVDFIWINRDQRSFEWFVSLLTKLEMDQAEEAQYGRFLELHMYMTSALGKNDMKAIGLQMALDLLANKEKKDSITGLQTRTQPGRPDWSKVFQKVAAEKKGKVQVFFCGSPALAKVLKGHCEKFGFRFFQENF

[11] = A549 cell viability effects, profiling panel, calcein-AM fluorescence, 48 h, basal (AID 1162); conditions: higher = more signal; further: test concentration not given here
[12] = adipocyte viability effects, profiling panel, cell-based, 3T3-L1 adipocytes, calcein-AM fluorescence, 48 h, basal (AID 1163); conditions: 3T3-L1 adipocytes viability, higher = more signal; further: test concentration not given here
[13] = HepG2 cell viability effects, profiling panel, calcein-AM fluorescence, 48 h, basal (AID 1164); conditions: higher = more signal; further: test concentration not given here
[14] = MM1S cell viability effects, profiling panel, calcein-AM fluorescence, 48 h, basal (AID 1165); conditions: higher = more signal;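 further: viability of MM1S multiple myeloma cells under basal unstimulated conditions; test concentration not given here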
[15] = basal RPMI8226 viability, no added stimulus, profiling panel, cell-based, calcein-AM fluorescence, 48 h, PK04 Diversity Set (AID 1166); conditions: RPMI8226 myeloma viability, higher = more signal;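 further: cells grown under basal conditions without added stimulus; test concentration not given here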
[16] = basal HepG2 mitochondrial membrane potential changes, profiling panel, cell-based, JC-1 fluorescence, 24 h, 100 nL compound (AID 1167); conditions: higher = more signal; further: test concentration not given here
[17] = basal 3T3-L1 adipocyte mitochondrial potential changes, profiling panel, cell-based, JC-1 fluorescence, 3T3-L1 adipocytes, 24 h, 100 nL compound (AID 1168); conditions: JC-1 mitochondrial fluorescence, higher = more signal, called active from +8 up or from −8 down; further: test concentration not given here
[18] = basal RPMI8226 mitochondrial membrane potential changes, profiling panel, cell-based, JC-1 fluorescence, 24 h, 100 nL compound (AID 1169); conditions: RPMI8226 myeloma, JC-1 mitochondrial potential fluorescence, higher = more signal; further: test concentration not given here
[19] = basal MM1S mitochondrial membrane potential changes, profiling panel, cell-based, JC-1 fluorescence, 24 h, 100 nL compound (AID 1170); conditions: higher = more signal; further: test concentration not given here
[20] = A549 lung cancer cell viability effects, profiling panel, resazurin fluorescence, 24 h, PK04 Diversity Set (AID 1171); conditions: higher = more signal, called active from +8 up or from −8 down; further: test concentration not given here

Row | SMILES | z-score [1] | composite z-score [2] | z-score [3] | z-score [4] | z-score [5] | z-score [6] | z-score [7] | z-score [8] | z-score [9] | z-score [10] | z-score [11] | z-score [12] | z-score [13] | z-score [14] | z-score [15] | z-score [16] | z-score [17] | z-score [18] | z-score [19] | z-score [20]
1 | C=CCN(C(=O)C1N(C(C)(C)CO)C(=O)C2C(C(=O)O)C3C=CC21O3)C(C)(C)C (stereo not given) | -0.497 (inactive) and 0.156 (inactive) | 0.0026 and -0.316 | -0.455 (inactive) and -0.501 (inactive) | 0.222 (inactive) and 0.135 (inactive) | -0.67 (inactive) and -0.452 (inactive) | 0.11 (inactive) and -0.11 (inactive) | -0.356 and -0.316 | 0.849 (inactive) and 0.0709 (inactive) | -1.48 (inactive) and -2.38 (inactive) | 0.103 and -0.476 | -0.209 and -0.173 | -0.72 and 0.343 | 0.384 and 0.816 | 0.676 and 0.647 | 0.0691 and 0.0574 | -0.896 and 0.142 | -0.308 (inactive) and 0.228 (inactive) | 0.669 and -0.287 | 0.88 and 0.351 | -0.777 (inactive) and -0.128 (inactive)
2 | CC(C)N1CC=CC23O[C@@H]4C=CCCOC(=O)C4[C@H]2C(=O)N(C(C)CO)[C@@H]3C1=O (stereo not given in full) | 2.39 (inactive) and 2.01 (inactive) | 0.0004 and -0.147 | 0.339 (inactive) and 1.47 (inactive) | -0.917 (inactive) and -0.564 (inactive) | -0.0544 (inactive) and 0.331 (inactive) | -1.54 (inactive) and -0.97 (inactive) | 0.22 and -0.109 | 1.94 (inactive) and 1.59 (inactive) | 0.808 (inactive) and 0.594 (inactive) | 2.17 and 1.76 | -0.507 and 0.287 | 1.61 and 1.45 | -0.658 and -0.153 | 1.24 and 0.914 | 0.264 and 0.678 | 0.534 and 0.979 | 1.21 (inactive) and 1.41 (inactive) | 0.0803 and 0.664 | 1.69 and 1.02 | 0.0618 (inactive) and 0.502 (inactive)
3 | C=CCN(CCCC)C(=O)C1N(CCCCCCO)C(=O)C2C(C(=O)O)C3C=CC21O3 (stereo not given) | -0.91 (inactive) and -0.81 (inactive) | -0.31 and -0.101 | 0.153 (inactive) and -0.368 (inactive) | -0.0395 (inactive) and 0.354 (inactive) | -0.661 (inactive) and -0.802 (inactive) | -0.11 (inactive) and -0.0605 (inactive) | -0.686 and -0.762 | 0.634 (inactive) and 0.835 (inactive) | -0.159 (inactive) and -0.18 (inactive) | 0.75 and 1.01 | -0.835 and -0.441 | 0.221 and -0.0736 | -1 and -0.393 | 0.62 and 1.32 | 0.646 and -0.44 | -0.253 and -0.939 | 0.051 (inactive) and -0.617 (inactive) | 0.221 and 0.855 | -0.00969 and -0.273 | -0.59 (inactive) and -0.439 (inactive)
4 | CCOC(=O)CCN1C(=O)[C@H]2[C@H]3[C@H](O)[C@H](O)CC(=NNC(=O)OCC)[C@@H]3CC[C@H]2C1=O | 0.542 (inactive) | -0.193 | -0.48 (inactive) | 0.189 (inactive) | -0.602 (inactive) | -0.0634 (inactive) | -0.494 | -0.489 (inactive) | 0.916 (inactive) | 0.754 | 0.241 | -0.0796 | 0.076 | -0.847 | -0.314 | -0.566 | -0.541 (inactive) | 0.209 | -0.479 | -0.453 (inactive)
5 | C=CCN(C(=O)C(c1cccs1)N(C(=O)/C=C\C(=O)O)C(C)(C)CO)c1ccc(OC)cc1 (stereo not given) | 3.97 (inactive) and 3.23 (inactive) | -0.0722 and 0.121 | 0.292 (inactive) and 3.92 (inactive) | -0.775 (inactive) and -0.466 (inactive) | 0.029 (inactive) and -0.675 (inactive) | -1.05 (inactive) and -1.12 (inactive) | 1.97 and 1.04 | 0.0253 (inactive) and -0.0835 (inactive) | -0.464 (inactive) and -0.814 (inactive) | -0.126 and 0.853 | 3.04 and 1.76 | 1.09 and 0.718 | 0.717 and 1.1 | 1.61 and 1.55 | -0.223 and 1.05 | 1.16 and 0.287 | 2.24 (inactive) and 0.954 (inactive) | -0.567 and 0.754 | 0.212 and 0.326 | 0.579 (inactive) and -0.0357 (inactive)
6 | C[C@@H]1CC[C@@H](C(=O)O)N[C@H]1c1ccc(-c2ccco2)cc1 | -0.601 (inactive) | 0.0721 | 0.732 (inactive) | 1.2 (inactive) | 0.871 (inactive) | 0.883 (inactive) | -0.282 | -0.71 (inactive) | 0.156 (inactive) | 0.798 | 1.11 | -0.396 | 0.229 | 0.617 | 0.404 | 1.49 | 0.309 (inactive) | -0.636 | 0.496 | 0.115 (inactive)
7 | CCCC[C@@H]1CN2[C@H](c3ccc(Br)cc3)[C@@H](C)CC[C@H]2C(=O)O1 | 0.469 (inactive) and -0.0124 (inactive) | -0.308 and -0.0132 | 1.56 (inactive) and 1.12 (inactive) | 0.395 (inactive) and 0.586 (inactive) | 1.2 (inactive) and -0.241 (inactive) | 0.492 (inactive) and 0.318 (inactive) | 0.57 and -0.262 | 0.203 (inactive) and -0.527 (inactive) | 0.332 (inactive) and -0.0635 (inactive) | -0.884 and -1.79 | 1.03 and 0.449 | -1.1 and -0.272 | 0.155 and 0.493 | -1.36 and -0.797 | 0.969 and 0.24 | 0.134 and -1.42 | -0.299 (inactive) and -0.848 (inactive) | -0.187 and -0.361 | -1.19 and 1.26 | 0.301 (inactive) and 1.49 (inactive)
